Where “and” joins values, the source holds several entries; their conditions need not be identical. Identical values can stand only once. A number with no mark means an inactive call. Results filed as inconclusive are left out. Where a call stands in place of a potency, no number is given. Calls of active or inactive are those of the source. Unless noted, calls come from the whole dose curve; as a rule, active = well fitted curve in either direction with a large enough effect (not every such curve was filed as active); inconclusive = small, poorly fitted or top-dose-only effect, or another doubt; inactive = flat fitted curve, though single readings scatter. Peptide text beside a SMILES is read from it.
Key:
[1] = AP1 Signaling Pathway (AID 357);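 note: ME-180 reporter cells stimulated with EGF at its EC50 level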
Summary of the method: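 Cells are seeded overnight, exposed to compound titrations and an EC50 level of EGF for 5 hours at 37 °C, then loaded with CCF4 dye for 2.5 hours. Beta-lactamase activity under the AP-1 element is read as a blue/green ratio.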

[2] = target: Cytochrome P450 1A2 (Homo sapiens) (UniProt P05177); assay: p450-cyp1a2 (AID 410; calls by dose curve; note: potency is the fitted concentration of half-maximal effect)
Cytochrome P450 1A2 (Homo sapiens), sequence (P05177 whole entry, looked up): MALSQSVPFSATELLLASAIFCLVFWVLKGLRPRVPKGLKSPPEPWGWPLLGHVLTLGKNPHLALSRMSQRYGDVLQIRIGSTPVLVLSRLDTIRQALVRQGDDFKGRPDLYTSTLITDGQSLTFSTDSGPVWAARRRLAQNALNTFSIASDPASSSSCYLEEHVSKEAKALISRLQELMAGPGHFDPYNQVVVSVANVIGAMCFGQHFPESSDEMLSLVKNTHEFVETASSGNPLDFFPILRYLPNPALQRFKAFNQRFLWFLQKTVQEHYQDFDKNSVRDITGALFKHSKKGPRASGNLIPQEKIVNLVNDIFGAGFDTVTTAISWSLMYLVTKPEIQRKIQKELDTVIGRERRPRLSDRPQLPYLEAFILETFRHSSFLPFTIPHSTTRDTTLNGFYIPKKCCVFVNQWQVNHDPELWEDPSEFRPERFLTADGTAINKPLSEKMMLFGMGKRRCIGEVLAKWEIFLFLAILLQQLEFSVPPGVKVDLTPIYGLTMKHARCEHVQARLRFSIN
Summary of the method: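 Luminescent demethylation readout: Luciferin-ME (100uM, equal to Km) turned over by 20nM CYP1A2 for 60 min at room temperature after NADPH regeneration addition, following 10 min compound preincubation. Normalization used 57 uM furafylline as full inhibition.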

[3] = NFAT Signaling Pathway (AID 444); details: Jurkat NFAT-bla M1, carbachol, beta-lactamase ratio, 5 h;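 note: carbachol stimulus at about its EC50 of 1 µM final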
Summary of the method: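 Read-out: CCF4 FRET ratio (460 nm/530 nm) after 1 h RT dye loading, used for %activity and AC50 from titration series. Cells: Jurkat NFAT-β-lactamase/M1 line, treated with compound plus 1 uM carbachol for 5 h, 37 °C.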

[4] = target: Glucocorticoid receptor (Homo sapiens) (UniProt P04150); assay: GR-GFP Redistribution (AID 450;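 active = compounds whose dose series gives a full or clear partial fitted curve of increased nuclear translocation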; note: potency is the fitted concentration of half-maximal effect); details: U2OS GR-GFP nuclear translocation, laser cytometry, 2 h
Glucocorticoid receptor (Homo sapiens), sequence (P04150 whole entry, looked up, the tested form may be a part): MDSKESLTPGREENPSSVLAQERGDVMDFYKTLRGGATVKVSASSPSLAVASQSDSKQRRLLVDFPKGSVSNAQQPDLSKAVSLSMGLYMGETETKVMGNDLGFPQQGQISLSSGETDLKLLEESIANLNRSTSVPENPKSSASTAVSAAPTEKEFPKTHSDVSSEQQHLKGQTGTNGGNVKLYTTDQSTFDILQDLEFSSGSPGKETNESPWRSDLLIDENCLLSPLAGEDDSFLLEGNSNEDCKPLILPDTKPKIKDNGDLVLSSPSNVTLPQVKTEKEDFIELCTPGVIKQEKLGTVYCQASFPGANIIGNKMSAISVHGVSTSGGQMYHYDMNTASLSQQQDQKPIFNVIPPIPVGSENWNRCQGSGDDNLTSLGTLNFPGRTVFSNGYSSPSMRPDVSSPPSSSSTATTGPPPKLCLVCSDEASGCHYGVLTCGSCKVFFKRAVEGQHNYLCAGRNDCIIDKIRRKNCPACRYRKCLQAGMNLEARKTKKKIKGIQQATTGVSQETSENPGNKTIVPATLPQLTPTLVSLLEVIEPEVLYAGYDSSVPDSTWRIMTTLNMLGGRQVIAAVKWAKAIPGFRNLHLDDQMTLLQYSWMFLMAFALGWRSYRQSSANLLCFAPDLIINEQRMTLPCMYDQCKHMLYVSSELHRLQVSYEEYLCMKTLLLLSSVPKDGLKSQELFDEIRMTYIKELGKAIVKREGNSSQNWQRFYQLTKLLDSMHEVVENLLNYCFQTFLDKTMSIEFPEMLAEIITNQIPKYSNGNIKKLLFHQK

[5] = target: Glucocorticoid receptor (Homo sapiens) (UniProt P04150); assay: GR-EFC Redistribution (AID 451; calls by dose curve; note: potency is the fitted concentration of half-maximal effect); details: CHO-K1 GR-EFC translocation, beta-gal luminescence, 2 h
Summary of the method: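 Translocation of GR-ED fusion to nuclear EA restores b-gal, read by luminescence after 1 h room-temperature detection. Engineered CHO-K1 biosensor cells, 1,000/well, exposed 2 h at 37 C to titrations up to 46 uM final.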

[6] = target: Mitogen-activated protein kinase 10 (Mus musculus) (UniProt Q61831); assay: JNK3 AlphaScreen Assay (AID 530);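 note: kinase came from lysate of stimulated human HepG2 cells; signal reports phosphorylation of biotinylated GST-cJun 1-79 at Ser73 with 10 µM ATP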
Summary of the method: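 qHTS titrations with 15 min compound pre-incubation before adding ATP (10 uM final). Read-out: AlphaScreen of Ser73-phosphorylated biotin-GST-cJun using HepG2 lysate JNK3 activated by IL-1β and TNFα.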

[7] = target: 3',5'-cyclic-AMP phosphodiesterase 4B (Homo sapiens) (UniProt Q07343); assay: qHTS Assay for Inhibitors of PDE-IV (AID 607; active = well fitted activation curve with a large enough effect in the main read-out, with a control signal flat, not every such curve was filed as active)
3',5'-cyclic-AMP phosphodiesterase 4B (Homo sapiens), sequence (Q07343 whole entry, looked up): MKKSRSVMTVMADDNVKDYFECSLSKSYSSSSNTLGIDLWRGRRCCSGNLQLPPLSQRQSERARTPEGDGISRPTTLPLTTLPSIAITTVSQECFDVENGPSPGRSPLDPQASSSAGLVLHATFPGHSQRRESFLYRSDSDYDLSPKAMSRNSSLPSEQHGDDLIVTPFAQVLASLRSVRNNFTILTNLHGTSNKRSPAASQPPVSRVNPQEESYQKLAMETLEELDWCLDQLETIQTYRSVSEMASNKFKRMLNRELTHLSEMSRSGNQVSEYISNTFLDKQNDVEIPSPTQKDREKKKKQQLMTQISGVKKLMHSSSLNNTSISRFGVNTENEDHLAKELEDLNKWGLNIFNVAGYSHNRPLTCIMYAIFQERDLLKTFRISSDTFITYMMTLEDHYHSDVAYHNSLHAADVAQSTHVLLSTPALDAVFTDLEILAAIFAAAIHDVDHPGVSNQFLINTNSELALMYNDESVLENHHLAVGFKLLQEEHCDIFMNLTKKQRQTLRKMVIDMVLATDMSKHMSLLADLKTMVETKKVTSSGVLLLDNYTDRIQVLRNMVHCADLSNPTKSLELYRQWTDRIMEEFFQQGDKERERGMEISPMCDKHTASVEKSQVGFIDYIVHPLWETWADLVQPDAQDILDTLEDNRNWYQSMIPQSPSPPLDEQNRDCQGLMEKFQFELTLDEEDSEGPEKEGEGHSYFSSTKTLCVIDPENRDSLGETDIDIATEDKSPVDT
Summary of the method: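 ACTOne HEK293 cells carry a modified cAMP-gated CNG channel and express endogenous PDE4; plated 1000 cells/well, compounds up to 22.9 uM final. Membrane-potential dye fluorescence (ex 535/em 590) was read; parental cells received 10 uM forskolin + 100 uM RO 20-1724.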

[8] = Cell Viability - BJ (AID 421; calls by dose curve;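 note: potency is the fitted concentration of half-maximal effect; cells exposed to compound for 40 hours at 37 °C before readout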); details: BJ fibroblast viability, qHTS
Summary of the method: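 Luminescent ATP signal (CellTiter-Glo, 20 min at room temperature) served as the read-out of viable BJ cells after 40 hours of compound treatment. Responses were scaled between DMSO and 100 uM tamoxifen, and AC50 values were obtained by Hill modeling.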

[9] = Cell Viability - Hek293 (AID 427;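 active = compounds whose dose-response curve shows a full or clear partial loss of cell viability, called from curve shape rather than a numeric limit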;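 note: potency is the fitted concentration of half-maximal effect; cells exposed to compound for 40 hours at 37 °C before reading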); details: qHTS
Summary of the method: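 Luminescent ATP read-out (CellTiter-Glo, 20 min RT) after 40 hr compound exposure at 37 °C in complete medium. Signal normalized to DMSO (basal) and 100 uM tamoxifen (100% inhibition); concentration-response fitted with the standard Hill equation to give AC50.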

[10] = Cell Viability - HepG2 (AID 433; calls by dose curve;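 note: potency is the fitted concentration of half-maximal effect; potency for ATP loss meaning cytotoxicity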); details: qHTS
Summary of the method: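 Cytotoxicity is scored as loss of intracellular ATP in HepG2 cells exposed to compounds for 40 h. Concentration-response curves, normalized to DMSO and 100 uM tamoxifen, give AC50 values.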

[11] = Cell Viability - MRC5 (AID 434; calls by dose curve;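 note: potency is the fitted concentration of half-maximal effect; cells exposed to compound for 40 hours at 37 °C; potency reflects cytotoxicity seen as loss of intracellular ATP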); details: MRC5 lung fibroblast viability, qHTS
Summary of the method: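 AC50 values come from Hill-equation fits of intracellular ATP loss, measured by CellTiter-Glo luminescence. Normal lung fibroblasts (MRC5) had 40 hr compound treatment at 37 C, normalized between DMSO and 100 uM tamoxifen.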

[12] = Cell Viability - SK-N-SH (AID 435; calls by dose curve; note: potency is the fitted concentration of half-maximal effect); details: SK-N-SH neuroblastoma cell viability qHTS
Summary of the method: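 Cells seeded at 1500 per well and incubated 5 hr at 37 °C. Compound added, then 40 hr at 37 °C. CellTiter-Glo added, 20 min at room temperature, luminescence read.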

[13] = Cell Viability - N2a (AID 540; active = well fitted curve in the direction sought with a large enough effect; an effect the other way counts as inactive or inconclusive; note: nearly all actives have a fitted effect of over 45% in size); details: N2a mouse neuroblastoma cell viability; activity change, negative = cytotoxicity: at 92.2 µM (top of the series)
Summary of the method: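 CellTiter-Glo ATP luminescence, read 20 min after reagent at room temperature, reported viability following 40 h compound treatment at 37 °C. N2a mouse neuroblastoma cells seeded 1500/well; Hill equation gave AC50.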

[14] = Cell Viability - NIH 3T3 (AID 541; active = well fitted curve in the direction sought with a large enough effect; an effect the other way counts as inactive or inconclusive; note: nearly all actives have a fitted effect of over 25% in size)
Summary of the method: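 Intracellular ATP (CellTiter-Glo luminescence, 20 min at room temperature) measured after 40 hr compound exposure at 37 °C of 1000 NIH 3T3 mouse fibroblasts/well in complete medium; AC50 derived by Hill-equation modelling of qHTS concentration-response curves.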

[15] = Cell Viability - HUV-EC-C (AID 542; active = well fitted curve in the direction sought with a large enough effect; an effect the other way counts as inactive or inconclusive; note: nearly all actives have a fitted effect of over 35% in size)
Summary of the method: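 CellTiter-Glo luminescence measured ATP loss in HUV-EC-C cells (1000/well) after 40 hr compound exposure at 37 °C, in complete culture medium. Concentration-response data were Hill-fitted to give AC50.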

[16] = Cell Viability - H-4-II-E (AID 543; active = well fitted curve in the direction sought with a large enough effect; an effect the other way counts as inactive or inconclusive; note: nearly all actives have a fitted effect of over 35% in size)
Summary of the method: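 CellTiter-Glo luminescence (intracellular ATP) measured after 40 h compound exposure at 37 °C in H-4-II-E rat hepatoma cells seeded at 1500/well. Values are AC50s fitted with the standard Hill equation.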

[17] = Cell Viability - SH-SY5Y (AID 544; active = well fitted curve in the direction sought with a large enough effect; an effect the other way counts as inactive or inconclusive; note: nearly all actives have a fitted effect of over 55% in size)
Summary of the method: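 Cytotoxicity measured via ATP-dependent luciferase luminescence (CellTiter-Glo) following 40 h, 37 °C exposure of 1500 SH-SY5Y cells per well. Concentration-response data were fitted with the standard Hill equation to give AC50.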

[18] = Cell Viability - Renal Proximal Tubule (AID 545; active = well fitted curve in the direction sought with a large enough effect; an effect the other way counts as inactive or inconclusive; note: nearly all actives have a fitted effect of over 40% in size)
Summary of the method: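 Cytotoxicity is scored as a concentration-dependent drop in cellular ATP in primary rat renal proximal tubule cells exposed for 40 hr. AC50 derives from Hill modelling.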

[19] = Cell Viability - Mesenchymal (AID 546; active = well fitted curve in the direction sought with a large enough effect; an effect the other way counts as inactive or inconclusive;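 note: cells exposed to compound for 40 hours before reading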)
Summary of the method: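 CellTiter-Glo luminescence (intracellular ATP, 20 min room temperature) after 40 hr compound exposure at 37 °C of 1000 glomerulus-derived human kidney mesenchymal cells/well; AC50 values obtained by fitting qHTS concentration-response data to the Hill equation.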

[20] = Stat Signaling Pathway (AID 446);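 note: ME-180 cervical cancer cells given 40 pM IL-6 alongside compound; SIE-controlled beta-lactamase reporter measured as 460/530 nm FRET emission ratio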
Summary of the method: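 Compound effects on IL-6-induced STAT reporter activity were measured in ME-180 cells. After overnight culture, cells were co-treated with 40 pM IL-6 for 5 hrs before beta-lactamase substrate loading at room temperature.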

Which outcome [1] does the source give for `O=c1c(O)c(-c2ccc(O)cc2O)oc2cc(O)cc(O)c12` here?
Its outcome is “inactive”.

What about the Potency [2] of the same compound?
Its Potency is 12.6 µM (active).

What about the activity change, negative = inhibition ([3]; at 17.2 µM (top of the series)) of the same compound?
The activity change, negative = inhibition was 10%.

And the activity change, negative = inhibition ([3]; at 38 µM (top of the series))?
The activity change, negative = inhibition was 2.93%.

And the Potency [4]?
Its Potency is > 46 µM and > 20.6 µM.

And the Potency [5]?
Its Potency is greater than 46 µM.

And the Potency [6]?
The Potency was “inactive”.

And the outcome [7]?
Its outcome is “inactive”.

Which Potency [8] does the source give for `COC(=O)[C@H](Cc1ccccc1)NC(=O)[C@@H](N)CC(=O)O` (H-Asp-Phe-OMe) here?
The Potency was greater than 92 µM.

And the Potency [9]?
The Potency was greater than 92 µM.

And the Potency [10]?
Its Potency is greater than 92 µM.

And the Potency [11]?
Its Potency is greater than 92 µM.

What about the Potency [12] of the same compound?
The Potency was greater than 92 µM.

And the Potency [6]?
Its Potency is “inactive”.

And the Potency [13]?
The Potency was “inactive”.

And the Potency [14]?
Its Potency is “inactive”.

What about the Potency [15] of the same compound?
Its Potency is “inactive”.

What about the Potency [16] of the same compound?
The Potency was “inactive”.

What about the Potency [17] of the same compound?
The Potency was “inactive”.

What about the Potency [18] of the same compound?
Its Potency is “inactive”.

And the Potency [19]?
Its Potency is “inactive”.

Which Potency [8] does the source give for `CCCCC(CC)COC(=O)C(C#N)=C(c1ccccc1)c1ccccc1` (centres undefined) here?
Its Potency is greater than 92 µM.

What about the Potency [9] of the same compound?
The Potency was greater than 92 µM.

And the Potency [10]?
Its Potency is greater than 92 µM.

What about the Potency [11] of the same compound?
The Potency was greater than 92 µM.

What about the Potency [12] of the same compound?
The Potency was greater than 92 µM.

And the Potency [15]?
The Potency was “inactive”.

And the Potency [17]?
The Potency was “inactive”.

And the Potency [18]?
The Potency was “inactive”.

What about the Potency [19] of the same compound?
The Potency was “inactive”.

Which outcome [1] does the source give for `COc1cc2nc(N3CCN(C(=O)C4CCCO4)CC3)nc(N)c2cc1OC` (centres undefined) here?
Its outcome is “inactive”.

And the outcome [20]?
Its outcome is “inactive”.

What about the Potency [4] of the same compound?
The Potency was greater than 20.6 µM.

Which results are given for `CNC[C@H](O)c1ccc(O)c(O)c1`?
outcome [1]: inactive; activity change, negative = inhibition ([3]; at 38 µM (top of the series)): 1.71% and -6.16%; outcome [20]: inactive; Potency [6]: inactive; outcome [7]: inactive

For `COc1ccc2cc([C@H](C)C(=O)O)ccc2c1`, which outcome [1] is on record?
The outcome was “inactive”.

And the activity change, negative = inhibition ([3]; at 17.2 µM (top of the series))?
The activity change, negative = inhibition was -15.8% and 6.69% and 9.43%.

What about the activity change, negative = inhibition ([3]; at 38 µM (top of the series)) of the same compound?
The activity change, negative = inhibition was 0.0959%.

What about the outcome [20] of the same compound?
Its outcome is “inactive”.

And the Potency [6]?
The Potency was “inactive”.

Which results are given for `Nc1cc(C(Cl)=C(Cl)Cl)c(S(N)(=O)=O)cc1S(N)(=O)=O`?
outcome [1]: inactive; activity change, negative = inhibition ([3]; at 17.2 µM (top of the series)): -0.14%; outcome [20]: inactive; Potency [4]: > 20.6 µM; Potency [5]: > 20.6 µM; Potency [6]: inactive; outcome [7]: inactive

For `N=C(N=C(N)N)N1CCOCC1`, which outcome [1] is on record?
The outcome was “inactive”.

And the activity change, negative = inhibition ([3]; at 17.2 µM (top of the series))?
Its activity change, negative = inhibition is -6.61%.

And the outcome [20]?
The outcome was “inactive”.

What about the Potency [4] of the same compound?
The Potency was > 20.6 µM and > 46 µM.

And the Potency [5]?
Its Potency is > 20.6 µM and > 46 µM.

And the Potency [6]?
Its Potency is “inactive”.

And the outcome [7]?
Its outcome is “inactive”.

What does the source list for `CCCOc1ccc2nc(NC(=O)OC)[nH]c2c1`?
outcome [1]: inactive; outcome [20]: inactive; Potency [4]: > 20.6 µM

For `COC(=O)C1=C(C)NC(C)=C(C(=O)OC(C)C)C1c1cccc2nonc12` (centres undefined), which Potency [2] is on record?
Its Potency is 31.6 µM (active).

What about the Potency [4] of the same compound?
Its Potency is greater than 46 µM.

And the Potency [5]?
Its Potency is greater than 46 µM.

What about the Potency [6] of the same compound?
The Potency was “inactive”.

From PubChem BioAssay (NCATS)
